Measured values from PubChem BioAssay (NCATS).
Where “and” joins values, the source holds several entries; their conditions need not be identical. Identical values can stand only once. Records with an inconclusive call do not appear. Calls of active or inactive are those of the source. Unless noted, calls follow the shape of the dose curve; as a rule, active = well fitted curve in the direction sought with a large enough effect; inconclusive = small, poorly fitted or top-dose-only effect, or another doubt; inactive = no such curve, though single readings can be large; an effect the other way counts as inactive or inconclusive.

Assays:
[1] = system: Zika virus NS2B-NS3 protease (unlinked complex); assay: Primary screen GU Rhodamine qHTS for Zika virus inhibitors: Unlinked NS2B-NS3 protease assay (AID 1347159); also: nearly all actives have a fitted effect of over 60% in size; also: potency is read from the fitted curve at half-maximal effect
Procedure, shortened: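 Percent inhibition came from the 15-min rise in Rhodamine110 fluorescence (1.5 microM substrate, ~15% conversion), normalized to no-inhibitor and no-enzyme wells and Hill-fitted. Unlinked protease, 25 nM, pH 8.0 Tris buffer; compounds up to 114 microM, 15-min preincubation.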

[2] = system: Zika virus NS2B-NS3 protease (linked construct); assay: Primary screen NINDS Rhodamine qHTS for Zika virus inhibitors (AID 1347160); also: nearly all actives have a fitted effect of over 55% in size; also: potency is read from the fitted curve at half-maximal effect
Procedure, shortened: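 Rhodamine110-peptide cleavage (1.5 µM substrate) by 25 nM linked NS2B-NS3 enzyme at pH 8.0 (Tris, Tween 20), after 15 min RT preincubation with compounds; 15-min fluorescence change normalized to controls and Hill-fitted.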

[3] = molecular target: Calcium and integrin-binding protein 1 (Homo sapiens) (UniProt Q99828); assay: Primary qHTS for Identification of Calcium Integrin Binding Protein 1 (CIB1) Competitor (AID 1508620);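 also: GST tagged CIB1 binding a fluorescein labelled alphaIIb integrin peptide tracer; top concentration of the series differs between compounds; % is scaled to controls: 0 for no effect and ±100 for the full control effect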
Calcium and integrin-binding protein 1 (Homo sapiens), sequence (Q99828 whole entry, looked up): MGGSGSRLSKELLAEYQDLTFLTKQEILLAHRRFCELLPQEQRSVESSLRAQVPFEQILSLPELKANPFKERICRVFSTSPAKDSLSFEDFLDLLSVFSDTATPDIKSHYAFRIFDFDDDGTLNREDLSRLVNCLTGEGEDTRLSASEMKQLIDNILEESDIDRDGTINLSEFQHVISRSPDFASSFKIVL
Procedure, shortened: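 Fluorescence polarization competition: GST-tagged CIB1 (1 uM final) preincubated with compound 15 min at room temperature, then FITC-labelled alphaIIb peptide (100 nM final) added. After 15 min at room temperature, polarization read at Ex 480/Em 540.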

[4] = Primary qHTS for inhibitors of nuclear receptor binding SET domain protein 2 (NSD2) in an isogenic RCH-ACV NSD2 p.E1099K mutant (9B) (AID 1645876); also: potency is read from the fitted curve at half-maximal effect; nearly all actives have a fitted effect of over 70% in size
[5] = Primary qHTS for inhibitors of nuclear receptor binding SET domain protein 2 (NSD2) in an RCH-ACV wild type WT cells (2C) (AID 1645877); also: potency is read from the fitted curve at half-maximal effect; nearly all actives have a fitted effect of over 70% in size
[6] = molecular target: Glutathione peroxidase 1 (Homo sapiens) (UniProt P07203); assay: Primary qHTS Assay for Inhibitors of Recombinant Selenoprotein Glutathione Peroxidase 1 (GPX1) (AID 1845191); also: nearly all actives have a fitted effect of over 65% in size; also: potency is read from the fitted curve at half-maximal effect
Glutathione peroxidase 1 (Homo sapiens), sequence (P07203 whole entry, looked up): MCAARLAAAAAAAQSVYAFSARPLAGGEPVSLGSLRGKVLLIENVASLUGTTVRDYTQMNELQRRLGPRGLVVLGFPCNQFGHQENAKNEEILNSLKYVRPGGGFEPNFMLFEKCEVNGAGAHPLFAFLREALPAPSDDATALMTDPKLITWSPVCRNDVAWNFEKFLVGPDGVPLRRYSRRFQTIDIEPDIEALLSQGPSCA
Procedure, shortened: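 GR-coupled readout: NADPH consumption tracked by fluorescence, ex 340/em 450 nm, at t=0 and after 15 min at RT. Final mix 10 nM GPX1, 1 mM GSH, 0.5 mM CHP, 0.5 mM NADPH, 100 nM GR, 0.01% BSA, following 30 min enzyme–compound preincubation.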

[7] = molecular target: Phospholipid hydroperoxide glutathione peroxidase GPX4 (Homo sapiens) (UniProt P36969); assay: Primary qHTS Assay for Inhibitors of Recombinant Selenoprotein Glutathione Peroxidase 4 (GPX4) (AID 1845192); details: outcome: dose series up to 50 µM unless noted; also: nearly all actives have a fitted effect of over 65% in size; also: potency is read from the fitted curve at half-maximal effect
Phospholipid hydroperoxide glutathione peroxidase GPX4 (Homo sapiens), sequence (P36969 whole entry, looked up): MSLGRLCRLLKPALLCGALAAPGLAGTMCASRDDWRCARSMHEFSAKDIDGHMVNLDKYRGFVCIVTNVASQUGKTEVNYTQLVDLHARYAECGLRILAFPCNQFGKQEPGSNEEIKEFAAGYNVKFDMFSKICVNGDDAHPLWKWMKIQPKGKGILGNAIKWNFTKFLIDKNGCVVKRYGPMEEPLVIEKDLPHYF
Procedure, shortened: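 Steps: GPX4 plus compound, 30 min RT; add GR/GSH/NADPH master mix; start with cumene hydroperoxide; read 340/450 nm fluorescence at 0 and 15 min. Finals were 200 nM GPX4, 1 mM GSH, 0.5 mM CHP, 0.5 mM NADPH, 100 nM GR.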

[8] = molecular target: Luciferin 4-monooxygenase (Photinus pyralis) (UniProt P08659); assay: Primary firefly luciferase (FLuc) qHTS assay for identification of artifact compounds. (AID 1845220); also: nearly all actives have a fitted effect of over 60% in size
Procedure, shortened: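 Enzymatic FLuc inhibition assay: compounds pre-exposed to luciferin/ATP (10 uM each) for 15 min, then purified P. pyralis enzyme at 10 nM added. Read-out: luminescence at 5 min.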

[9] = system: Nanoluciferase (engineered Oplophorus gracilirostris luciferase); assay: Primary Nanoluciferase (NLuc) qHTS assay for identification of artifact compounds. (AID 1845222);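 also: NLuc secreted into diluted conditioned medium of S16 cells; 0% = DMSO and -100% = no enzyme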
Procedure, shortened: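 S16 cell supernatant NLuc, 1:55; cpds qHTS; 15 min RT dark; Nano-Glo substrate 1:100, 5 min; luminescence; Hill fit of % inhibition.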

CASKI = assay: Primary qHTS to identify gynecologic anti-cancer compounds using libraries of approved drugs and bioactive compounds (AID 1345084); details: Gynecologic cancer cell panel viability, ATPlite luminescence, 48 h; series mostly up to 57.5 µM; also: nearly all actives have a fitted effect of over 55% in size; also: potency is read from the fitted curve at half-maximal effect
Procedure, shortened: (§1)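 Five-concentration response, 48 h; readout is ATP-driven luciferase luminescence.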

Es-2 = assay: as above; details: Gynecologic cancer cell panel viability, ATPlite luminescence, 48 h; series mostly up to 57.5 µM
Procedure, shortened: as §1

HeLa = assay: as above; details: Gynecologic cancer cell panel viability, ATPlite luminescence, 48 h; series mostly up to 57.5 µM
Procedure, shortened: as §1

Hek293T = assay: as above; details: Gynecologic cancer cell panel viability, ATPlite luminescence, 48 h, control line for the selectivity index; series mostly up to 57.5 µM
Procedure, shortened: as §1

JEG-3 = assay: as above; details: Gynecologic cancer cell panel viability, ATPlite luminescence, 48 h; series mostly up to 57.5 µM
Procedure, shortened: as §1

OV90 = assay: as above; details: Gynecologic cancer cell panel viability, ATPlite luminescence, 48 h; series mostly up to 57.5 µM
Procedure, shortened: as §1

Tov-21-G = assay: as above; details: Gynecologic cancer cell panel viability, ATPlite luminescence, 48 h; series mostly up to 57.5 µM
Procedure, shortened: as §1

Tov112D = assay: as above; details: Gynecologic cancer cell panel viability, ATPlite luminescence, 48 h; series mostly up to 57.5 µM
Procedure, shortened: as §1

[10] = P-glycoprotein substrates identified in KB-8-5-11 adenocarcinoma cell line, qHTS therapeutic library screen (AID 1346987); also: potency is read from the fitted curve at half-maximal effect; nearly all actives have a fitted effect of over 65% in size
Procedure, shortened: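 Human cervical adenocarcinoma KB-8-5-11 cells, selected in colchicine to over-express P-gp and assayed without it, were exposed for 72 h to titrated compounds. An ATP-based luminescent viability signal gave AC50.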

[11] = qHTS drug screen for cell cycle checkpoint inhibitors in PARPi-resistant BRCA-mutant ovarian cancer cell lines. (AID 1963452; calls by dose curve); details: PEO1/OlaR viability, CellTiter-Glo luminescence, 96 h, stronger effect = lower value
Procedure, shortened: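 PEO1, PEO4 and PEO1/OlaR ovarian cancer cells, 600 per well, exposed 96 h at 37C to a dilution series. Viability read by CellTiter-Glo luminescence, normalized to DMSO and empty wells; activity summarized as Z-AUC.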

C33A = assay: Primary qHTS to identify gynecologic anti-cancer compounds using libraries of approved drugs and bioactive compounds (AID 1345084); details: Gynecologic cancer cell panel viability, ATPlite luminescence, 48 h; series mostly up to 57.5 µM; also: nearly all actives have a fitted effect of over 55% in size; also: potency is read from the fitted curve at half-maximal effect
Procedure, shortened: as §1

[12] = measured here: PEO1 parental Z-AUC

COc1ccc(NC(=O)N2CCc3c2ccc2ccccc32)cc1N1CCN(C)CC1
active: Potency [4] 14.5 µM | Potency [5] 14.5 µM
inactive: Potency [1] | Potency [2] | outcome [3] | Potency [6] | Potency [7] | Potency [8] | Potency [9] | Potency (CASKI) | Potency (Es-2) | Potency (HeLa) | Potency (Hek293T) | Potency (JEG-3) | Potency (OV90) | Potency (Tov-21-G) | Potency (Tov112D)

N#Cc1cccc(C#N)c1-c1nc2c3ccccc3c3cc(Cl)ccc3c2[nH]1
inactive: Potency [1] | Potency [2] | outcome [3] | Potency [7] | Potency [8] | Potency [9] | Potency (CASKI) | Potency (Es-2) | Potency (Hek293T) | Potency (JEG-3) | Potency (OV90) | Potency (Tov-21-G) | Potency (Tov112D)
active: Potency [10] 23.1 µM | Potency [4] 10.3 µM | Potency [5] 10.3 µM

COc1cc(N2CCN(C)CC2)ccc1Nc1nccc(-c2cn(C)c3cnccc23)n1
active: Potency [10] 16.4 µM | Potency [4] 7.28 µM and 8.33 µM | Potency [5] 5.15 µM and 4.17 µM
inactive: Potency [1] | outcome [3] | Potency [6] | Potency [7] | Potency [9] | Z-AUC [11] -0.0606 | Potency (HeLa) | Potency (Hek293T) | Potency (JEG-3) | Potency (Tov-21-G) | Potency (Tov112D)
0.299: Z-AUC [11, 12]
0.437: Z-AUC ([11]; measured here: PEO4 Z-AUC)

COc1ccccc1-c1c[nH]c2ncc(-c3cncc(C(=O)N(C)C)c3)cc12
inactive: Potency [1] | Potency [2] | outcome [3] | Potency [6] | Potency [7] | Potency [8] | Potency [9] | Potency (C33A) | Potency (CASKI) | Potency (Es-2) | Potency (JEG-3) | Potency (OV90)

COc1ccc(-c2cc(C(O)C3CCCCN3)c3ccccc3n2)cc1 (stereo not drawn)
active: Potency [10] 20.6 µM | Potency [4] 7.42 µM | Potency [5] 4.68 µM | Potency [6] 20.2 µM | Potency [7] 22.7 µM | Potency (OV90) 31.6 µM
-0.864: Z-AUC [11, 12]
inactive: Potency [1] | Potency [2] | outcome [3] | Potency [8] | Potency [9] | Z-AUC [11] -0.506
-0.334: Z-AUC ([11]; measured here: PEO4 Z-AUC)

CC[C@]1(O)C[C@H]2CN(CCC3C(=Nc4ccccc43)[C@@](C(=O)OC)(c3cc4c(cc3OC)N(C)[C@H]3[C@@](O)(C(N)=O)[C@H](O)[C@]5(CC)C=CCN6CC[C@]43[C@@H]65)C2)C1 (stereo partly drawn)
inactive: Potency [2] | outcome [3] | Potency [7] | Potency [8] | Potency [9]
active: Potency [10] 3.66 µM | Potency [4] 0.0515 µM | Potency [5] 0.023 µM | Potency (CASKI) 0.199 µM | Potency (Es-2) 0.794 µM | Potency (HeLa) 0.398 µM | Potency (JEG-3) 0.1 µM | Potency (OV90) 5.01 µM | Potency (Tov-21-G) 0.316 µM | Potency (Tov112D) 0.1 µM

CCCc1c(C(C)C)nc(C(C)C)c([C@@H](C)O)c1-c1ccc(F)cc1O
inactive: outcome [3] | Potency [6] | Potency [7] | Potency [8] | Potency [9] | Potency (CASKI) | Potency (Es-2) | Potency (Hek293T) | Potency (OV90) | Potency (Tov-21-G)
active: Potency [1] 14.1 µM | Potency [2] 14.1 µM | Potency [5] 14.5 µM

COC1CC(=O)C23C(=O)NC(CC(C)C)C2C(C)C(C)=CC3/C=C(\C)CCC(O)C1O (stereo not drawn)
inactive: Potency [1] | Potency [2] | outcome [3] | Potency [6] | Potency [7] | Potency [8] | Potency [9] | Potency (CASKI) | Potency (Es-2) | Potency (HeLa) | Potency (Hek293T) | Potency (JEG-3) | Potency (OV90) | Potency (Tov-21-G) | Potency (Tov112D)
active: Potency [4] 3.99 µM | Potency [5] 2.24 µM

O=C(Nc1ncc(SCCN2CCCC2)s1)C1(c2ccc(S(=O)(=O)C3CC3)cc2)CC1C1CCCCC1 (stereo not drawn)
active: Potency [4] 16.3 µM | Potency [5] 12.9 µM
inactive: Potency [1] | Potency [2] | outcome [3] | Potency [6] | Potency [7] | Potency [9] | Potency (CASKI) | Potency (Es-2) | Potency (HeLa) | Potency (Hek293T) | Potency (JEG-3) | Potency (OV90) | Potency (Tov-21-G) | Potency (Tov112D)

CCN1CCC[C@@H]1CNC(=O)c1ccc2c(c1)NC(=O)/C(=C/c1ccccc1F)S2
active: Potency [4] 4.59 µM | Potency [5] 5.15 µM
inactive: Potency [1] | Potency [2] | outcome [3] | Potency [6] | Potency [7] | Potency [8] | Potency [9] | Potency (C33A) | Potency (Es-2) | Potency (HeLa) | Potency (Hek293T) | Potency (JEG-3) | Potency (Tov-21-G) | Potency (Tov112D)

O=C(C1=CCN2c3c(cccc31)OC[C@H]2CN1CCOCC1)c1cccc2ccccc12
inactive: Potency [1] | Potency [2] | outcome [3] | Potency [6] | Potency [7] | Potency [9] | Potency (CASKI) | Potency (Hek293T) | Potency (JEG-3)

c1ccc(Cn2c(-c3ccc(OCC(C4CCNCC4)n4c(-c5ccccc5)nc5ccccc54)cc3)nc3ccccc32)cc1 (stereo not drawn)
inactive: Potency [2] | outcome [3] | Potency [6] | Potency [7] | Potency [8] | Potency [9] | Z-AUC [11] 0.308 | Potency (CASKI) | Potency (Es-2) | Potency (HeLa) | Potency (Hek293T) | Potency (JEG-3) | Potency (OV90) | Potency (Tov-21-G) | Potency (Tov112D)
-0.228: Z-AUC [11, 12]
active: Potency [4] 6.61 µM
-0.72: Z-AUC ([11]; measured here: PEO4 Z-AUC)

CCOP(=O)(Cc1ccc(C(=O)Nc2ccc(Br)cc2C#N)cc1)OCC
inactive: Potency [1] | Potency [2] | outcome [3] | Potency [6] | Potency [7] | Potency [9] | Potency (CASKI) | Potency (Es-2) | Potency (HeLa) | Potency (Hek293T) | Potency (JEG-3) | Potency (OV90) | Potency (Tov-21-G) | Potency (Tov112D)

O=C(O)c1ccc(O)c2ncc(N3CCCN(CCc4cccc5ccccc45)CC3)cc12
active: Potency [2] 6.31 µM | Potency [4] 4.09 µM
inactive: outcome [3] | Potency [6] | Potency [7] | Potency [9] | Potency (CASKI) | Potency (HeLa)

C=C(C(=O)O)C1CC2=C(C)C(=O)CC2C(C)CC1O (stereo not drawn)
active: Potency [4] 11.5 µM | Potency [5] 5.78 µM
inactive: Potency [2] | outcome [3] | Potency [6] | Potency [7] | Potency [8] | Potency [9] | Potency (C33A) | Potency (CASKI) | Potency (HeLa) | Potency (Tov112D)
